In the antibiotic and cytotoxicity screens of Wong et al. (2023):
Hit rate of the full screen: of about 39,000 compounds, about 3,300 (8.5%) were called active. This excerpt belongs to a sample that is enriched for actives.

Each compound was assayed on HepG2 (assay: cytotoxicity call (relative viability < 0.9)). Settings: 10 µM.

SMILES | cytotoxicity call
C[C@@H]1CN([C@@H](C)CO)C(=O)Cc2cc(NC(=O)Nc3ccc(C(F)(F)F)cc3)ccc2O[C@@H]1CN(C)Cc1ccncc1 | active
C[C@@H]1CN([C@@H](C)CO)S(=O)(=O)c2ccc(C#Cc3ccncc3)cc2O[C@@H]1CN(C)S(=O)(=O)c1ccc(F)cc1 | active
Cc1nc[nH]c1CN(C)[C@H](C)C(=O)N(C)C | inactive
COc1ccc(S(=O)(=O)N(C)C[C@H]2Oc3ccc(NC(=O)NC(C)C)cc3CC(=O)N([C@@H](C)CO)C[C@H]2C)cc1 | inactive
CC(C)N1C[C@H](C)[C@@H](CN(C)Cc2ccc(Cl)cc2)Oc2c(NC(=O)c3ccncc3)cccc2C1=O | inactive
C=CCOC(=O)[C@H]1[C@@H]2C(=O)O[C@@H](c3ccccc3)[C@@H](c3ccccc3)N2[C@@H](c2ccc(OCCOC(=O)[C@@H]3C[C@@H]4C(=O)N5CCC[C@H]5C(=O)N4[C@@H]3c3cccc(OCCO)c3)cc2)[C@]12C(=O)Nc1ccc(I)cc12 | inactive
Cc1ccc(-n2nc(C(C)(C)C)cc2NC(=O)Nc2ccc(OCCN3CCOCC3)c3ccccc23)cc1 | active
C[C@H]1CN([C@@H](C)CO)C(=O)c2cccc(NC(=O)Nc3ccc(C(F)(F)F)cc3)c2O[C@H]1CN(C)Cc1ccc(C(F)(F)F)cc1 | inactive
C[C@@H]1CN([C@@H](C)CO)C(=O)CCCn2nncc2CO[C@H]1CN(C)C(=O)c1ccc(N2CCN(C)CC2)cc1 | inactive
CS(=O)(=O)N1C[C@H](O)COC[C@@H]2O[C@@H](CC(=O)NCCc3ccncc3)CC[C@H]21 | inactive
C[C@@H]1CCCCO[C@@H](CN(C)C(=O)Nc2ccc(C(F)(F)F)cc2)[C@H](C)CN([C@@H](C)CO)C(=O)c2cc(NS(=O)(=O)c3cccs3)ccc2O1 | inactive
C[C@H]1CN([C@@H](C)CO)C(=O)Cc2cc(NC(=O)NC3CCCCC3)ccc2O[C@@H]1CN(C)Cc1ccc(Cl)c(Cl)c1 | inactive
C[C@@H]1CN([C@@H](C)CO)C(=O)c2c(c3ccccc3n2C)-c2ccccc2CO[C@H]1CN(C)Cc1ccccc1C(F)(F)F | inactive
COc1cc2ccc(=O)oc2c(OC)c1OC | inactive
C[C@H](CO)N1C[C@H](C)[C@@H](CN(C)C(=O)Nc2ccc(C(F)(F)F)cc2)OCCCC[C@H](C)Oc2ccc(NS(=O)(=O)c3ccc(Cl)cc3)cc2C1=O | active
COC(=O)[C@@H](C)S(=O)(=O)NC(=O)c1cnc2ccccn2c1=O | inactive
CC(C)NC(=O)Nc1ccc2c(c1)CC(=O)N([C@@H](C)CO)C[C@@H](C)[C@@H](CN(C)S(=O)(=O)c1ccccc1)O2 | inactive
C[C@H](CO)N1C[C@H](C)[C@H](CN(C)C(=O)Nc2ccc(C(F)(F)F)cc2)Oc2ccc(NC(=O)CCCCCC(=O)Nc3ccccc3N)cc2C1=O | active
C[C@@H]1CN([C@@H](C)CO)C(=O)Cc2cc(NC(=O)Cc3cn(C)c4ccccc34)ccc2O[C@@H]1CN(C)Cc1ccc(-c2ccccc2)cc1 | active
C[C@H]1CN([C@@H](C)CO)C(=O)c2cccc(NC(=O)c3ccc(-c4nccs4)cc3)c2O[C@@H]1CN(C)Cc1ccc(Cl)c(Cl)c1 | inactive
O=c1cc(-c2ccc(O)cc2)oc2cc(O)cc(O)c12 | inactive
Cc1ccc(S(=O)(=O)N(C)C[C@H]2OCCCC[C@H](C)Oc3ccc(NC(=O)C4CCCCC4)cc3C(=O)N([C@@H](C)CO)C[C@H]2C)cc1 | inactive
Cc1ccc(S(=O)(=O)N[C@@H]2CC[C@@H](CC(=O)N3CCC(Cc4ccccc4)CC3)O[C@@H]2CO)cc1 | inactive
O=C(N[C@H](c1ccc(F)cc1)c1ccc2ccccc2n1)C1CCN(CCOc2ccc(Cl)cc2Cl)CC1 | inactive
CO[C@@H](CCO)[C@@H](O)c1ccc(O)c(F)c1 | inactive
C[C@@H]1CCCCO[C@H](CN(C)Cc2ccc(Cl)c(Cl)c2)[C@@H](C)CN([C@H](C)CO)C(=O)c2cc(NC(=O)NC3CCCCC3)ccc2O1 | inactive

SMILES | cytotoxicity call
COc1ccc(NC(=O)Nc2ccc3c(c2)C(=O)N([C@@H](C)CO)C[C@@H](C)[C@@H](CN(C)Cc2ccc(C(F)(F)F)cc2)OCCCC[C@@H](C)O3)cc1 | inactive
COc1ccc2c3c([nH]c2c1)[C@H](CO)N(C[C@]13CN(CC2CCCCC2)C1)C(=O)Nc1cccc(c1)F | active
CCc1nc2ccc(C(=O)NCCOc3ccc(OC)cc3)cn2c1N(CC)Cc1cccc(Br)c1 | inactive
C[C@@H]1CN([C@H](C)CO)C(=O)c2cc(NS(=O)(=O)c3ccc(Cl)cc3)ccc2O[C@@H](C)CCCCO[C@@H]1CN(C)S(=O)(=O)c1cccs1 | inactive
CC(C)NC(=O)Nc1ccc2c(c1)C(=O)N([C@@H](C)CO)C[C@H](C)[C@@H](CN(C)S(=O)(=O)c1cccs1)O2 | inactive
C[C@@H]1CN([C@H](C)CO)C(=O)CCCn2nncc2CO[C@H]1CN(C)C(=O)Nc1ccccc1C(F)(F)F | active
C[C@H](CO)N1C[C@H](C)[C@H](CN(C)Cc2ccc(-c3ccccc3)cc2)Oc2ccc(NC(=O)CCC(F)(F)F)cc2C1=O | active
Clc1ccc(/C=N/Cc2ccc(-c3cccs3)s2)cc1 | active
CCc1oc(CC[C@@H](CO)NC(=O)NCCn2cc(C3(O)CCCCC3)nn2)c(C(=O)OC)c1C(=O)OC | inactive
COc1cc2c(cc1OC)C(=O)C(CC1CCN(Cc3ccccc3)CC1)C2.Cl (stereo unspecified) | inactive
COc1ccc(CN(C)C[C@@H]2Oc3c(NC(=O)c4ccc(-c5nccs5)cc4)cccc3C(=O)N([C@H](C)CO)C[C@@H]2C)cc1 | inactive
C[C@H]1CN([C@@H](C)CO)C(=O)Cc2cc(NC(=O)Cc3cn(C)c4ccccc34)ccc2O[C@H]1CN(C)Cc1ccc(C(F)(F)F)cc1 | active
COc1ccc(S(=O)(=O)N[C@H]2CC[C@H](CC(=O)N3CCC(Cc4ccccc4)CC3)O[C@@H]2CO)cc1 | inactive
Cl.Cl.N=C(N)N | inactive
COc1ccc(CN(C)C[C@H]2OCCCC[C@@H](C)Oc3ccc(NC(=O)Nc4ccc(F)cc4)cc3C(=O)N([C@H](C)CO)C[C@H]2C)cc1 | active
C[C@@H]1CN([C@H](C)CO)C(=O)Cc2cc(NC(=O)Cc3cn(C)c4ccccc34)ccc2O[C@H]1CN(C)Cc1ccc(C(F)(F)F)cc1 | inactive
C[C@H]1CN([C@@H](C)CO)C(=O)Cc2cc(NS(=O)(=O)c3cccs3)ccc2O[C@H]1CN(C)S(=O)(=O)c1ccccc1 | inactive
C[C@H]1CN([C@@H](C)CO)C(=O)c2cc(C#CC3(O)CCCC3)cnc2O[C@@H]1CN(C)S(=O)(=O)c1ccc(F)cc1 | inactive
C[C@H](CO)N1C[C@H](C)[C@H](CN(C)S(=O)(=O)c2cccs2)Oc2ccc(NC(=O)Cn3cnnn3)cc2CC1=O | inactive
Cc1ccc(S(=O)(=O)N(C)C[C@H]2Oc3c(NS(=O)(=O)c4cccs4)cccc3C(=O)N([C@H](C)CO)C[C@H]2C)cc1 | inactive
Cc1ccc(S(=O)(=O)N(C)C[C@H]2Oc3ccc(NC(=O)NC(C)C)cc3CC(=O)N([C@@H](C)CO)C[C@H]2C)cc1 | inactive
Cc1ccc(S(=O)(=O)Nc2ccc3c(c2)C(=O)N([C@H](C)CO)C[C@H](C)[C@@H](CN(C)S(C)(=O)=O)OCCCC[C@@H](C)O3)cc1 | inactive
CS(=O)(=O)NCc1cnc2n1CCN(C[C@H]1CCOC1)CC2 | inactive
Cc1ccc(S(=O)(=O)N2C[C@@H](O)COC[C@H]3O[C@H](CC(=O)NCc4ccc(Cl)c(Cl)c4)CC[C@@H]32)cc1 | inactive
NCC[C@H]1CC[C@H](NC(=O)Cc2ccncc2)[C@@H](CO)O1 | inactive
